# Sampled rows, rich in hits. Any-hit rate of the full collection: about 1.3%.
# GRK2 aptamer HTS – compounds blocking aptamer binding on GRK2 – biochemical, human GRK2, bead flow cytometry, HTS, primary screen; Beta-adrenergic receptor kinase 1 (Homo sapiens), P25098; FAM-aptamer displacement from GRK2; inhibition of aptamer binding, % at 10 µM; 330,000 tested, 0.59% active;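 active means inhibition of aptamer binding above 40%, roughly 3 SD of noise, on plates passing a quality check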;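 further: median bead fluorescence of bound FAM aptamer so fluorescent compounds give negative values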
# B2AR ag – beta2AR agonists driving receptor internalization, primary screen, cell-based, FAP fluorogen, flow cytometry | response, % (no concentration beside the values) | 340,000 tested, 0.43% active | Beta-2 adrenergic receptor (Homo sapiens), P07550 | Am2.2-beta2AR cells;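 active means response above a set limit, near 3 SD of response in nonfluorescent compounds, cut at about 42% in these data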
# Bfl-1 A1 inh – caspase 3/7 activation in MEF A1-2A-BIM cells, primary screen, A1 inhibitor project, cell-based, luminescence, HTS | caspase activation, % (no concentration beside the values) | Caspase-Glo 3/7 luminescence, 3 h; percent of clofoctol response, vehicle zero | 330,000 tested, 0.066% active;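 active means over half of replicate activation scores above 10%, or exactly half above 10 with the replicate mean above 10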
# NTR1 agonist – agonists of human NTR1, primary screen, imaging, U2OS cells, beta-arrestin-GFP, high content | 330,000 tested, 0.17% active | activation, % at 20 µM | NTR1-U2OS beta-arrestin-GFP spot imaging, agonist mode | Neurotensin receptor type 1 (Homo sapiens), P30989;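 active means activation at or above 40% of the spot to cytoplasm intensity ratio, with at least 20 cells analyzed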
# VLA-4 inh – inhibition in human VLA-4 binding assay, primary screen, VLA-4 allosteric modulator project, MLPCN library, flow cytometry, VLA-4 expressing cells | 330,000 tested, 0.2% active | ligand binding flow cytometry | inhibition, % (about 7 µM as worked out from the volumes in the protocol) | Integrin alpha-4 (Homo sapiens), P13612; in the data active means inhibition above about 50%
# Target sequence (P13612 whole entry, looked up): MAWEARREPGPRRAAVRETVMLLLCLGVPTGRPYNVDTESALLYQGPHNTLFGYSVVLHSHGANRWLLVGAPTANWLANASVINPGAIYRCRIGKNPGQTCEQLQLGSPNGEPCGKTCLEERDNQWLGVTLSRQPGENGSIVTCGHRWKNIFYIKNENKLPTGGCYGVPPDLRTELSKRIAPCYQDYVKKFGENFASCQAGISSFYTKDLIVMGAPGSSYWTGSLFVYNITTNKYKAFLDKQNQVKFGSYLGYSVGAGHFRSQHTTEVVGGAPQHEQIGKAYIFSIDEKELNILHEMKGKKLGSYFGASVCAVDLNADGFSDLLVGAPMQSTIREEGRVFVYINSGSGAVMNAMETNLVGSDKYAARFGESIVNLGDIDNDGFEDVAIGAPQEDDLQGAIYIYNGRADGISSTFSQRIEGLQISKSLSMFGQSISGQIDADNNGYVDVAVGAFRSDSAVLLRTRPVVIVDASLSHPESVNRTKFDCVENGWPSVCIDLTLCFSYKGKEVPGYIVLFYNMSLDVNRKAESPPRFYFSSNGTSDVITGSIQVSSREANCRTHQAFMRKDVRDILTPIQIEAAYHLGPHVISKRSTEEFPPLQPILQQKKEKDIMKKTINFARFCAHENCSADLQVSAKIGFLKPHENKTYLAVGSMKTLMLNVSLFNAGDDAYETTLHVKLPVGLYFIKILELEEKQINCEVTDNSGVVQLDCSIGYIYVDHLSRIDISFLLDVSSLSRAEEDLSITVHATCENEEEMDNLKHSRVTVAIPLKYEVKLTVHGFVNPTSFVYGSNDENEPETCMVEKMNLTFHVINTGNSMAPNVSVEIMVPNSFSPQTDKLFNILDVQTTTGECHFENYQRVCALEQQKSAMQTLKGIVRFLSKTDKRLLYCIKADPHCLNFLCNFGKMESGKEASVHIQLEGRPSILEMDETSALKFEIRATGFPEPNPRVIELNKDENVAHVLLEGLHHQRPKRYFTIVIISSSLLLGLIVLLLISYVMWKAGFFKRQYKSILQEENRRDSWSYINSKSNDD
# GRK2 inh confirm – GRK2 aptamer-displacing inhibitors, retest, confirmation, biochemical, cherry pick 1, bead flow cytometry; shares compounds with GRK2 aptamer HTS; bead-bound GRK2, FAM-aptamer displacement; aptamer displacement, % at 10 µM; 2,000 tested, 4% active;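 active means aptamer displacement above 40%, near three times the noise of non-fluorescent compounds, on plates passing quality checks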;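 further: negative values mostly reflect intrinsic compound fluorescence rather than true enhancement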
# FAM quench CP1 – quenches fluorescent RNA aptamer, GRK2 hit artifact. shares compounds with GRK2 aptamer HTS. Carboxyfluorescein RNA aptamer on beads, flow cytometry quenching; stronger effect = lower value. fluorescence response (% of DMSO), % at 10 µM. 2,000 tested, under 10 active;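 active means compounds that quench the bead-bound fluorescent RNA probe, cutting fluorescence to under half of the solvent control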;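 further: counterscreen run without GRK2 so only probe quenching by compound is measured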
# GRK2 confirm 2 – GRK2 aptamer-displacing inhibitors, hit retest, confirmation, biochemical, cherry pick 2, bead flow cytometry; bead-bound GRK2, FAM-aptamer displacement; shares compounds with GRK2 aptamer HTS; 360 tested, under 10 active; inhibition of aptamer binding, % at 10 µM;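 active means inhibition of aptamer binding above 40%, about triple the noise seen with nonglowing compounds, on plates passing quality control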;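 further: negative values mostly come from compounds that fluoresce themselves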
# FAM quench CP2 – quenches fluorescent RNA aptamer, GRK2 hit artifact; shares compounds with GRK2 aptamer HTS; carboxyfluorescein RNA aptamer beads, flow cytometry quenching; stronger effect = lower value; 360 tested, under 10 active; fluorescence response vs DMSO, % at 10 µM;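 active means response vs DMSO under 50%, meaning signal dropped by over half, treated as fluorescence quencher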;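 further: labelled aptamer on streptavidin beads without GRK2 as a quench counter-screen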
# Numbers stand for hits; . = inactive; / = not tested or not shown.
SMILES,GRK2 aptamer HTS,B2AR ag,Bfl-1 A1 inh,NTR1 agonist,VLA-4 inh,GRK2 inh confirm,FAM quench CP1,others
Cc1cc(C)cc(Nc2c(F)c(F)c(F)c(F)c2C(=O)O)c1,89,.,.,.,.,.,.,
Cc1cc2c(cc1S(=O)(=O)N1CC(C)CC(C)C1)OCC(=O)N2 (stereo unspecified),.,.,.,.,.,/,/,
CCOc1ccccc1OCCCC(=O)Nc1cccc(-n2cnnn2)c1C,.,.,.,.,.,/,/,
O=C(Nc1ccccc1)c1ccc(CN2CCc3ccccc3C2)cc1,100,.,.,.,.,/,/,GRK2 confirm 2=.;FAM quench CP2=.
CC12CCC(c3n[nH]c(=S)nc31)C2(C)C (stereo unspecified),73,.,.,.,.,/,/,GRK2 confirm 2=.;FAM quench CP2=.
O=C(NCc1ccccc1CN1CCCC1)C1CCN(C(=O)c2ccc(F)cc2)CC1,69,.,/,.,.,.,.,
CN(CC(=O)Nc1ccc(S(=O)(=O)N2CCOCC2)cc1)Cc1ccc(F)cc1,.,.,.,.,.,/,/,
COc1ccc(/C=N\Nc2ccccn2)c(OC)c1,.,.,.,.,.,/,/,
Cc1ccccc1Nc1nc(N)nc(CSc2ccc(F)cc2)n1,.,.,.,.,.,/,/,
NC(=S)N/N=C/c1c[nH]c2ccc(OCc3ccccc3)cc12,.,.,.,.,.,/,/,
COc1cccc(C(=O)COC(=O)CCCC(=O)NC2CCCCC2)c1,.,.,.,.,.,/,/,
CC(C(=O)NCC1CCCCC1)N1CCc2ccccc2C1 (stereo unspecified),.,.,.,.,.,/,/,
COc1cc(C)c(NC(=O)COc2cccc3c2OC(C)(C)C3)cc1OC,41,.,.,.,.,/,/,GRK2 confirm 2=.;FAM quench CP2=.
CNC(=O)C(C#N)(Cc1cc(C(C)=O)ccc1OC)Cc1cc(C(C)=O)ccc1OC,.,.,.,.,.,/,/,
C=CCNC(=O)/C(C#N)=C\c1cc(Cl)c(O)c(OCC)c1,.,.,.,/,.,/,/,
CC(=O)c1sc(N/N=C2\CC3CC2C(C)C3(C)C)nc1C (stereo unspecified),.,.,.,.,.,/,/,
O=C(OCC(=O)N1CCc2ccccc2C1)c1ccc(F)cc1Cl,.,.,.,.,.,/,/,
O=C(COC(=O)C1(c2ccc(Cl)cc2)CCCC1)NCc1ccco1,.,.,.,.,.,.,.,
Cc1c(NS(=O)(=O)c2ccc3[nH]c(=O)[nH]c3c2)c(=O)n(-c2ccccc2)n1C,75,.,.,.,.,.,.,
O=C(O)C1Nc2c(C(=O)N3CCOCC3)cccc2C2C=CCC12 (stereo unspecified),.,.,.,.,.,/,/,
CCCCCCSc1cccc(-c2nc3ccc(Cl)cn3c2NCCCC)c1,/,.,/,/,/,/,/,
COc1ccc2cc3cc(C(=O)N4CC(C)CC(C)C4)oc3nc2c1 (stereo unspecified),.,.,.,.,.,/,/,
O=C(C1CCCC1)N1CCN(S(=O)(=O)c2cccc(Cl)c2Cl)CC1,68,.,.,.,.,.,.,
COc1ccc(OC)c(N(C(=O)c2snc(C(N)=O)c2N)C(C(=O)NCC2CCCO2)c2ccc3ncccc3c2)c1 (stereo unspecified),50,.,.,.,.,.,.,
COc1ccc2cc3cc(C(=O)N4CCN(c5ccccn5)CC4)oc3nc2c1,57,.,.,.,.,.,.,
SMILES,GRK2 aptamer HTS,B2AR ag,Bfl-1 A1 inh,NTR1 agonist,VLA-4 inh,GRK2 inh confirm,FAM quench CP1,others
Cc1c(/C=C2\SC(=Nc3cccc(C(=O)O)c3)NC2=O)c2ccccc2n1C,64.0,.,.,.,.,.,.,
NC(=O)c1ccccc1NC(=O)C(c1ccccc1)c1ccccc1,.,.,.,.,.,/,/,
CCOc1cc2[nH]c(=S)n(CCOC)c(=O)c2cc1OCC,.,.,.,.,.,/,/,
CCC(=O)c1cn(CC(=O)Nc2cc(C)ccc2C)c2ccccc12,.,.,.,.,.,/,/,
COc1ccc(Cl)cc1-c1nc(SCC(=O)NC(C)C)n[nH]1,46,.,.,.,.,.,.,
O=C(Nc1ccccc1N1CCCCC1)c1ccco1,49.0,.,.,.,.,.,.,
CCCCNC(=O)CN1C(=O)NC2NC(=O)NC21 (stereo unspecified),98,.,.,.,.,.,.,
Cc1ccc(C(=O)Nc2cccc(C(F)(F)F)c2)cc1NC(=O)c1c[nH]c2cc(C(F)(F)F)ccc2c1=O,.,.,.,.,.,.,.,
COc1ccc(N(C(=O)c2ccco2)S(=O)(=O)c2cccs2)cc1,98,.,.,.,.,.,.,
CNC(=O)c1ccc(NC(=O)Cc2ccc(S(=O)(=O)N3CCOCC3)s2)cc1,.,.,.,.,.,/,/,
C=CCOc1ccc(C(c2c(C(=O)O)[nH]c3ccccc23)c2c(C(=O)O)[nH]c3ccccc23)cc1,79,.,.,.,.,.,.,
CC(=O)Nc1ccc(S(=O)(=O)Nc2nc3ccccc3nc2Nc2ccc(N)cc2)cc1,.,.,.,.,.,/,/,
NC(=O)N(CCC(=O)O)c1ccccc1,78,.,.,.,.,/,/,GRK2 confirm 2=.;FAM quench CP2=.
COc1ccc(OCCN2CCN(C(=O)c3ccc(OC(F)F)c(OC)c3)CC2)cc1,56,.,.,.,.,.,.,
CN(C=O)c1cc([N+](=O)[O-])ccc1OCc1ccccc1,/,.,/,/,/,/,/,
Cc1nn(-c2ccc(F)cc2)c(Cl)c1/C=C(\CC(=O)O)c1nc2ccccc2s1,.,.,.,.,.,.,.,
COc1ccc(OC)c(S(=O)(=O)N(C)CC(=O)N2CCOCC2)c1,.,.,.,.,.,/,/,
Brc1cc2c(cc1-c1nc3ccccc3s1)OCO2,.,.,.,.,.,/,/,
Cc1ccccc1OCC(=O)OC(C)C(=O)NC1CCCC1 (stereo unspecified),.,.,.,.,.,/,/,
